High-throughput results: PubChem, National Center for Advancing Translational Sciences (NCATS)
Cruzain inh noDet: cruzain (T. cruzi) inhibition without detergent. P25779. purified cruzain, Z-FR-AMC fluorescence, no detergent. Potency, µM, most hits filed as inhibitors. hit rate 2.3% among 200,000; further: nearly all actives have a fitted effect of over 40% in size
Target sequence (P25779 123-467 limits assumed): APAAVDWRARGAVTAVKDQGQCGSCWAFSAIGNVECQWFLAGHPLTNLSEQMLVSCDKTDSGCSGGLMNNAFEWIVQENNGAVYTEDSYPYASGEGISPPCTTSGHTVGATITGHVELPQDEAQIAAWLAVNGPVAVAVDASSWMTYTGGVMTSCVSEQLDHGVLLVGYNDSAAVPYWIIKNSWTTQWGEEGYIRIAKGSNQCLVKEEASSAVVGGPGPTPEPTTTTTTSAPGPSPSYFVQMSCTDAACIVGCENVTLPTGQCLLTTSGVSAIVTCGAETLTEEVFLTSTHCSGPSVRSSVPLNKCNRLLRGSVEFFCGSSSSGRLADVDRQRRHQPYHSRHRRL
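Detergent-free condition (0.00005% Triton X-100) in acetate buffer pH 5.5 with DTT. 1.5 nM enzyme and compound were pre-mixed 15 min, then 2 uM Z-FR-AMC substrate added; reaction progress from fluorescence change between first and third reads (60 s).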
Cruzain Triton: blocks cruzain activity in presence of Triton detergent; AID 1478; P25779; hit rate 0.43% among 200,000; Potency, µM, hits mostly inhibitors; purified cruzain, Z-FR-AMC fluorescence, 0.01% Triton; further: nearly all actives have a fitted effect of over 40% in size
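Enzyme 1.5 nM, Z-FR-AMC 2 uM, NaOAc 100 mM pH 5.5, DTT 5 mM, Triton X-100 0.01%; 15 min RT compound preincubation; kinetic ex360/em450, 60 s delta.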
Hits are given with their value. The list is not random: actives were taken first. Their share in the collection is about 2.4%. The call rests on the fitted dose curve; in most records, active means well fitted curve in the direction sought with a large enough effect; inconclusive means small, poorly fitted or top-dose-only effect, or another doubt; inactive means no such curve, though single readings can be large; an effect the other way counts as inactive or inconclusive.

How did C/C(=C\C(=O)c1ccc(F)cc1)Nc1ccc(N2CCOCC2)cc1 do in these assays?
Cruzain inh noDet: inactive; Cruzain Triton: inactive

How did C[C@@H]1CC[C@H]2[C@H](C)[C@H]3CC[C@H]4C5[C@@H](O)CC6=CC(=O)CC[C@]6(C)[C@H]5C[C@H]4C3C(=O)N2C1 (stereo not given in full) do in these assays?
Cruzain inh noDet: inactive; Cruzain Triton: inactive

Results for CNC(=S)N/N=C/c1cc(C)n(-c2ccc(Cl)c(Cl)c2)c1C ?
Cruzain inh noDet: 31.6µM; Cruzain Triton: inactive

Results for COCCn1c(=O)cnc2cnc(Nc3ccccc3)nc21 ?
Cruzain inh noDet: inactive; Cruzain Triton: inactive

What do the screens show for `N#Cc1sc2nc(-c3cccs3)cc(-c3ccccc3)c2c1N`?
Cruzain inh noDet: 15.8µM; Cruzain Triton: inactive

Results for COc1ccc2ccc(=O)oc2c1CC=C(C)C ?
Cruzain inh noDet: inactive; Cruzain Triton: inactive

How did COc1ccc(OC)c(C2c3c(-c4ccc(Br)cc4)n[nH]c3C(=O)N2c2ccc(Cl)cc2)c1 (stereo not given) do in these assays?
Cruzain inh noDet: 15.8µM; Cruzain Triton: inactive

Results for CC(OC(=O)CNC(=O)c1ccccc1F)C(=O)Nc1nc(-c2ccccc2)cs1 (stereo not given) ?
Cruzain inh noDet: 7.94µM; Cruzain Triton: 7.94µM

How did O=C(CCn1cnc2onc(-c3ccc(F)cc3)c2c1=O)N1CCN(c2cccc(Cl)c2)CC1 do in these assays?
Cruzain inh noDet: inactive; Cruzain Triton: inactive

What do the screens show for `O=C(Cc1nnc(NC(=O)Nc2ccc(Cl)cc2)s1)NCc1ccccc1`?
Cruzain inh noDet: 10µM; Cruzain Triton: inactive

What do the screens show for `CCOC(=O)c1oc2ccc(S(=O)(=O)n3nc(-c4ccc(Cl)cc4)cc3N)cc2c1C`?
Cruzain inh noDet: 12.6µM; Cruzain Triton: inactive

Results for CCOc1ccc(-n2nc3ccc(NC(=O)c4ccc(-c5cccc(Cl)c5)o4)cc3n2)cc1 ?
Cruzain inh noDet: inactive; Cruzain Triton: inactive

Results for N#CCSc1nc2ccc(N3CCCCC3)cc2c(=O)n1Cc1ccccc1 ?
Cruzain inh noDet: 25µM; Cruzain Triton: inactive

What do the screens show for `CC(C)c1ccc(NC(=O)c2ccc(F)c(S(=O)(=O)N3CCCC3)c2)cc1`?
Cruzain inh noDet: inactive; Cruzain Triton: inactive

Results for COc1ccc(/C=N/NC(=S)Nc2ccccc2[N+](=O)[O-])cc1O ?
Cruzain inh noDet: inactive; Cruzain Triton: inactive

What do the screens show for `Cc1ccc(C(=O)Nc2ccc(C(=O)/C=C/c3cccs3)cc2)cc1`?
Cruzain inh noDet: 25.1µM; Cruzain Triton: inactive

How did CC(C)COc1ccc(C(=O)Nc2nnc(S(=O)(=O)N(C)Cc3ccco3)s2)cc1 do in these assays?
Cruzain inh noDet: inconclusive; Cruzain Triton: inactive

What do the screens show for `CCOC(=O)c1ccc(NC(=O)CC2C(=O)N(c3ccccc3)C(=O)N2C2CCCCC2)cc1` (stereo not given)?
Cruzain inh noDet: inactive; Cruzain Triton: inactive

How did Cc1cccc(C)c1NC(=O)CS(=O)(=O)c1nc(-c2ccc(Cl)cc2)cn1-c1ccccc1 do in these assays?
Cruzain inh noDet: inactive; Cruzain Triton: inconclusive

What do the screens show for `Cc1nc(-c2ccc(C)c(N3CCN(C(=O)Nc4cccc(Cl)c4C)CC3)c2)no1`?
Cruzain inh noDet: inactive; Cruzain Triton: inactive

What do the screens show for `COc1ccc2[nH]c(=O)c(CN(CCO)S(=O)(=O)c3c(C)ccc4nsnc34)cc2c1`?
Cruzain inh noDet: inactive; Cruzain Triton: inactive

Results for CN(C)Cc1ccc(-c2cc3onc(-c4ccccc4)c3c(=O)n2C)cc1 ?
Cruzain inh noDet: inactive; Cruzain Triton: inactive

Results for CC(C)(C)CC(C)(C)c1ccc(OCCO)cc1 ?
Cruzain inh noDet: inconclusive; Cruzain Triton: inactive

Results for CCOC(=O)Cn1c(=NC(=O)c2sc3ccccc3c2Cl)sc2cc(S(N)(=O)=O)ccc21 ?
Cruzain inh noDet: 7.94µM; Cruzain Triton: inactive

Results for O=C(/C=C/c1cccs1)c1ccc(Br)cc1 ?
Cruzain inh noDet: inactive; Cruzain Triton: inactive

How did CCOP(=O)(OCC)C(Nc1ccccc1)c1ccc2c(c1)OCO2 (stereo not given) do in these assays?
Cruzain inh noDet: 13µM; Cruzain Triton: inactive

How did COc1ccc(/C=C(\C#N)C(=O)OCC(=O)Nc2c(C)cccc2C)cc1 do in these assays?
Cruzain inh noDet: inconclusive; Cruzain Triton: inactive

Results for Cc1ccc(/C=C/C(=O)Nc2nc(-c3cccs3)ns2)cc1 ?
Cruzain inh noDet: inconclusive; Cruzain Triton: inactive

How did COc1ccc(-c2cn(-c3ccc(C)cc3)c(S(=O)(=O)CC(=O)Nc3ccc(F)cc3)n2)cc1 do in these assays?
Cruzain inh noDet: 15.8µM; Cruzain Triton: inactive

How did O=C(CNC(=O)c1cccs1)OCC(=O)c1ccc2ccccc2c1 do in these assays?
Cruzain inh noDet: inactive; Cruzain Triton: inconclusive

Results for COc1ccc(S(=O)(=O)N2CCN(C)CC2)c2ccccc12 ?
Cruzain inh noDet: inactive; Cruzain Triton: inactive

Results for CC(=O)Nc1ccc(NC(=O)CSc2cn(CC(=O)N(C(C)C)C(C)C)c3ccccc23)cc1 ?
Cruzain inh noDet: inactive; Cruzain Triton: inactive

How did COc1cc(NC(=O)Cn2c(=O)ccc3cc(S(=O)(=O)N4CCCC4)ccc32)cc(OC)c1 do in these assays?
Cruzain inh noDet: inactive; Cruzain Triton: inactive

How did CCOc1ccc(CCNC(=O)CCCn2nc(C)c3sc4ccccc4c3c2=O)cc1 do in these assays?
Cruzain inh noDet: inconclusive; Cruzain Triton: inactive

What do the screens show for `COc1ccc(C=Nc2cccc3c(=O)[nH][nH]c(=O)c23)c2ccccc12`?
Cruzain inh noDet: 31.6µM; Cruzain Triton: inactive

How did CC1CCN(CC(=O)N2c3ccccc3Sc3cc4ccccc4cc32)CC1 do in these assays?
Cruzain inh noDet: inactive; Cruzain Triton: inactive
